Screens: PubChem, Broad Institute
In the library only some 3.1% were active in any assay of this set; here they are far more common.
Wnt act = activates Wnt/beta-catenin signaling in a reporter cell assay; activator, plate reader; activation, % at 9.35 µM; 300,000 compounds, 1.2% hits; AID 743398; in the data active = activation above about 30%, passing the limit was not always enough; inconclusive = no clear call, values can overlap the other calls
C2C12 statin = suppressors of simvastatin-induced myotoxicity in C2C12 myotubes. ATP luminescence, 48 h; scaled: DMSO 0, geranylgeraniol control 100. rescue of ATP level, % at 7.49 µM. 330,000 compounds, 0.78% hits. AID 602340;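 active = mean ATP rescue above about 67%, or every replicate alone reaching that limit, limit read from the data, passing the limit was not always enough; inconclusive = no clear call, values can overlap the other calls; inactive = mean under the limit and some replicate under it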;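 note: myotubes were challenged with 10 µM simvastatin during compound exposure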
MITF act = activators of MITF-driven TRPM1 promoter activity in SK-MEL-5 cells; activation, % at 12.5 µM; 300,000 compounds, 0.75% hits; SK-MEL-5 TRPM1-promoter luciferase, 24 h; % of positive control, neutral wells = 0; AID 588334;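 active = mean activation of at least 80% with every replicate also reaching 80%; inconclusive = mean reaches 80% but some replicate falls short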
esBAF inh = inhibitors of esBAF chromatin remodeling in mouse ES cells; Bmi1-luciferase knock-in reporter, 24 h; 100% = twice the neutral-well signal; reporter increase, % at 12.5 µM; 350,000 compounds, 2% hits; in the data active = activation above about 40%; inconclusive = no clear call, values can overlap the other calls;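 note: a rise in the Bmi1 reporter signal indicates esBAF inhibition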
Rtt109 Vps75 = inhibitors of Candida albicans Rtt109/Vps75 histone acetyltransferase; AID 540336; Q5AAJ8; inhibition, % at 34.9 µM; 330,000 compounds, 0.16% hits; purified Rtt109/Vps75, ThioGlo CoA-SH fluorescence, 4 h;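 active = inhibition of at least 50% in every replicate; inconclusive = best replicate reaches 50% inhibition but some replicates fall short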
Target sequence (Q5AAJ8 whole entry, looked up): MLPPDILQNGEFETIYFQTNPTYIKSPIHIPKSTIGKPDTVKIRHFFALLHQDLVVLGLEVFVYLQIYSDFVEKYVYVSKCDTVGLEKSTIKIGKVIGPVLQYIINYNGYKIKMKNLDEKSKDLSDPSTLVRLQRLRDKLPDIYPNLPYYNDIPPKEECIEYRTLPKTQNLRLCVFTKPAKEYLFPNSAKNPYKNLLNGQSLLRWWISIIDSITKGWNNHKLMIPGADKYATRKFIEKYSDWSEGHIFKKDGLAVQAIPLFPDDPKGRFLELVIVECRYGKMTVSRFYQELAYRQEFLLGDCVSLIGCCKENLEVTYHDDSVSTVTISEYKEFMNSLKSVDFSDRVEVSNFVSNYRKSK
Each line names hits and unclear results; the compound was inactive in the other large screens.

C[C@@H]1CN([C@@H](C)CO)C(=O)Cc2cc(NS(=O)(=O)c3ccc(Cl)cc3)ccc2O[C@H]1CN(C)Cc1ccc(Cl)c(Cl)c1	C2C12 statin inconclusive (no result: Wnt act, MITF act, Rtt109 Vps75)
COCCNC(=O)c1cc(-c2ccc(Cl)c(Cl)c2)on1	esBAF inh 52
C[C@@H]1CN([C@@H](C)CO)C(=O)c2cccc(NS(=O)(=O)c3cn(C)cn3)c2O[C@@H]1CN(C)S(=O)(=O)c1ccc(Cl)cc1	none (no result: Wnt act, MITF act, Rtt109 Vps75)
Oc1ccc(/C=N/Nc2cccc3cccnc23)c(O)c1	esBAF inh 79 (no result: Wnt act)
COc1ccccc1C(=O)Nc1cccc2cccnc12	esBAF inh 64
CCOCCCNc1nc2c([nH]1)c(=O)n(C)c(=O)n2C	none
O=C1C(=NO)CCCc2ccccc21	none
Cc1ccccc1OCc1nnc2c3cnn(C)c3ncn12	MITF act 89.5, esBAF inh 54.2 (no result: Wnt act)
COCCNC(=O)C[C@H]1CC[C@H](NC(=O)NC2CCCC2)[C@@H](CO)O1	none (no result: Wnt act, MITF act, Rtt109 Vps75)
C[C@@H]1CN([C@H](C)CO)C(=O)c2cccc(NS(=O)(=O)c3cccs3)c2O[C@@H]1CN(C)Cc1ccc(Oc2ccccc2)cc1	C2C12 statin 79 (no result: Wnt act, MITF act, Rtt109 Vps75)
CCCCSc1nnc2c(n1)[nH]c1ccccc12	Wnt act 62
O=C(c1ccccc1)c1ccc(OCC(O)CN2CCN(S(=O)(=O)N3CCCCC3)CC2)cc1 (configuration not stated)	C2C12 statin 77.3 (no result: Wnt act)
NC(=O)C1CCN(c2nc(-c3cccc(Cl)c3)cs2)CC1	esBAF inh 49
O=C(C[C@@H]1CC[C@H](NC(=O)CCN2CCCCC2)[C@@H](CO)O1)Nc1ccc(-c2ccccc2)cc1	none (no result: Wnt act, MITF act, Rtt109 Vps75)
CN(C)c1ccc(/C=C/c2ccc3c4ccccc4ccc3[n+]2-c2ccccc2)cc1	Rtt109 Vps75 64
C[C@@H]1CN([C@@H](C)CO)S(=O)(=O)c2ccc(C#CC3CC3)cc2O[C@H]1CN(C)C(=O)C1CCCCC1	none (no result: Wnt act, MITF act, Rtt109 Vps75)
COc1ccc2nc(N3CCCC(C(=O)NCCCN4CCN(C)CC4)C3)sc2c1 (configuration not stated)	none (no result: MITF act)
O=C(C[C@H]1C=C[C@H](NS(=O)(=O)c2ccc(F)cc2)[C@H](CO)O1)N1CCC(Cc2ccccc2)CC1	none (no result: Wnt act, MITF act, Rtt109 Vps75)
CCOc1ccc(-c2nnc(SCC(=O)N3CCNC3=O)o2)cc1	Wnt act 45
O=C(c1cc(-c2ccc(Cl)c(Cl)c2)on1)N1CCOCC1	MITF act 90, esBAF inh 42
Cc1nn(C)cc1NC(=O)C[C@@H]1CC[C@H]2[C@H](COc3ccc(NC(=O)C4CCC4)cc3C(=O)N2C)O1	none (no result: Wnt act, MITF act, Rtt109 Vps75)
COC(=O)COc1cc(C)cc2oc(=O)c(CC(=O)OC)c(C)c12	C2C12 statin 108 (no result: Wnt act)
CCCn1c(=O)c2ccccc2n2c(SCc3nc4ccccc4s3)nnc12	esBAF inh 42
CC(=O)c1c(C)[nH]c(C(=O)OCC(=O)c2c[nH]c3ccccc23)c1C	esBAF inh 53.0
O=C(C[n+]1ccc(C(=O)N/N=C/c2ccc(OCc3ccccc3)cc2)cc1)c1ccccc1	MITF act 134.2
O=C(NC1CCCCC1NC(=O)c1ccco1)c1ccco1 (configuration not stated)	none (no result: Wnt act)
Cc1cc(C)nc(NC(=NCCc2c[nH]c3ccccc23)NC(=O)c2ccco2)n1	C2C12 statin 128
Fc1ccc2nc(Nc3ccccc3)sc2c1	MITF act inconclusive, esBAF inh 92
Cc1nc2cc(NC(=O)c3ccc(Br)s3)ccc2s1	esBAF inh 70
O=c1[nH]cnc2sc(-c3ccccc3)cc12	esBAF inh 49
Cn1c(=O)n(CCOc2ccc(Cl)cc2Cl)c2ccccc21	none (no result: Wnt act, C2C12 statin, esBAF inh)
COc1ccc(C2CC(c3c(O)cc(C)oc3=O)=NCCS2)c(OC)c1 (configuration not stated)	C2C12 statin 117
CCOC(=O)c1cc2c(nc1N)CCCC2	none (no result: C2C12 statin, esBAF inh)
COc1ccc(NC(=O)CNC(=O)c2ccco2)cc1	none (no result: MITF act)
COc1ccccc1/C=N/NC(=O)C(=O)N1CCN(c2ccccc2OC)CC1	none (no result: C2C12 statin, esBAF inh)
CCCCC(=O)N1CCCC(c2nc(-c3cccc(OC)c3)no2)C1 (configuration not stated)	none
Cn1c(-c2ccc(F)c(F)c2)cc2onc(-c3ccccc3)c2c1=O	Wnt act 64, MITF act 116
COc1cccc(NC(=O)N(C)C[C@H]2Oc3cc(C#Cc4ccccc4)ccc3S(=O)(=O)N([C@@H](C)CO)C[C@H]2C)c1	none (no result: Wnt act, MITF act, Rtt109 Vps75)
CN1C(=O)c2cc(NC(=O)c3cccs3)ccc2OC[C@@H]2O[C@@H](CC(=O)O)CC[C@H]21	none (no result: Wnt act, MITF act, Rtt109 Vps75)
C[C@@H]1CN([C@H](C)CO)C(=O)c2cc(NS(=O)(=O)c3cn(C)cn3)ccc2O[C@@H](C)CCCCO[C@H]1CN(C)Cc1ccccc1	none (no result: Wnt act, C2C12 statin, MITF act, Rtt109 Vps75)
CCc1ccc(NC(=O)c2cnc3n(c2=O)CCS3)cc1	esBAF inh 61
COc1ccc2c(c1)CC/C(=C\Nc1ccc3c(c1)OCO3)C2=O	MITF act inconclusive, esBAF inh 53
CCCCOc1ccc2c(c1)C(=O)c1cc(O)ccc1-2	MITF act 86 (no result: C2C12 statin, esBAF inh)
COCCNC(=O)c1cc(-c2ccc(OC)c(OC)c2)on1	none (no result: Wnt act)
Cc1ccc(NC(=O)CNC(=O)c2ccco2)cc1	esBAF inh 42
COc1ccccc1-c1nnc(-c2ccc(C)cc2)o1	none (no result: C2C12 statin, MITF act, esBAF inh)
COc1ccc(-c2cc3onc(-c4c(Cl)cccc4Cl)c3c(=O)n2C)cc1	none
C[C@@H]1CCCCO[C@H](CN(C)C(=O)C2CCCCC2)[C@H](C)CN([C@H](C)CO)C(=O)c2cc(NS(=O)(=O)c3ccccc3)ccc2O1	C2C12 statin 89 (no result: Wnt act, MITF act, Rtt109 Vps75)
Cc1nn(C)c(C)c1S(=O)(=O)NCc1cccs1	C2C12 statin 82 (no result: Wnt act, MITF act)
CCC(=O)OCC(=O)Nc1ccc2c(c1)OCO2	none
COc1cccc(S(=O)(=O)N[C@H]2CC[C@@H](CC(=O)NCc3ccccc3)O[C@@H]2CO)c1	none (no result: Wnt act, MITF act, Rtt109 Vps75)
O=C(OCC(=O)c1ccc(Br)s1)c1ccc(O)cc1	Wnt act 42.8, esBAF inh 75.8
CN(C)c1ccc(N=Cc2nc(-c3ccccc3)oc2OC(=O)c2ccccc2)cc1	Wnt act 35 (no result: C2C12 statin, esBAF inh)
C[C@H](CO)N1C[C@H](C)[C@@H](CN(C)Cc2ccc(Cl)c(Cl)c2)Oc2ccc(NS(=O)(=O)c3ccc(Cl)cc3)cc2CC1=O	C2C12 statin 84 (no result: Wnt act, MITF act, Rtt109 Vps75)
CCc1nnc(NC(=O)C=C(C)C)s1	none (no result: Wnt act)
C[C@@H]1CCCCO[C@H](CN(C)Cc2ccccc2)[C@@H](C)CN([C@@H](C)CO)C(=O)c2cc(NC(=O)c3ccncc3)ccc2O1	none (no result: Wnt act, C2C12 statin, MITF act, Rtt109 Vps75)
Nc1c(C(=O)N2CCCCC2)sc(=S)n1-c1ccccc1	none (no result: Wnt act)
